In PubChem BioAssay:
Where “and” joins values, the source holds several entries; their conditions need not be identical. Equal entries are not always repeated. Some structures have more than one record in an assay (separate samples or runs), and their calls can disagree. Calls of active or inactive are those of the source.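 The calls were made as follows, unless noted: active = normalized viability below 100% at a tested concentration; inactive = the rest.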

Key:
[1] = molecular target: 6-phosphogluconate dehydrogenase, decarboxylating (Homo sapiens) (UniProt P52209); assay: 6PGD enzyme inhibitors, primary screen, biochemical, human, recombinant enzyme, NADPH absorbance (AID 1159550;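 active = at least 20% inhibition of 6-phosphogluconate dehydrogenase activity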); settings: recombinant 6PGD, NADPH absorbance 341 nm; at 10 µM; stronger effect = higher value
[2] = differential killing of epithelial or mesenchymal cells, primary screen, imaging, PC-3E GFP, TEM4-18 mCherry, co-culture (AID 1345086;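 active = compounds killing one labelled cell type while sparing the other, by normalised counts and ratio limits, not self-fluorescent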;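 as to all read-outs here: cells exposed to compound for 72 h before imaging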;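 as to red/green cell ratio (normalised): normalised mesenchymal count divided by normalised epithelial count so high means epithelial killing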); settings: imaging cell counts, at 1 µM; for red/green cell ratio (normalised): actives lie on both sides, counts scaled to control wells, 1 = unselective
[3] = survival rescue of mitochondrial mutant cells in low glucose, primary screen, MELAS cybrids, Rieske KO mouse fibroblasts, CellTiter-Glo (AID 1508586;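 active = mean z-score across replicates of 1.96 or higher in either the MELAS or the Rieske mutant cell line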;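 also: z relative to plate mean and SD of compound and empty wells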)
[4] = molecular target: NAD(+) hydrolase SARM1 (Homo sapiens) (UniProt Q6SZW1); assay: SARM1 TIR NADase inhibitors, cell lysate, NAD-Glo luminescence (AID 1508614;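 active = compound whose remaining NAD level is above about 45 nM, limit read from the data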;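 also: higher remaining NAD means stronger inhibition of SARM1 NADase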); settings: SAM-TIR HEK293T lysate NADase, at 1 µM, stronger effect = higher value
[5] = molecular target: Mitogen-activated protein kinase 7 (Homo sapiens) (UniProt Q13164); assay: ERK5 transactivation activators in reporter cells, primary screen, cell-based, HTS (AID 1508626;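 active = luciferase signal above three times the same-plate solvent-only control wells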;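 also: luciferase driven by Gal4-ERK5 fusion binding five Gal4 sites before minimal TATA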); settings: HeLa Gal4-ERK5 transactivation, 18 h, at 5 µM, stronger effect = higher value
[6] = viability rescue of complex I mutant cybrids, primary screen, cell-based, galactose medium, ATP luminescence (AID 1645843;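 active = z-score of at least 1.8 in each of two replicates, scored against plate mean and spread of sample wells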;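 also: positive z means more ATP and so rescue of galactose-driven cybrid death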); settings: complex I mutant cybrid cells, 72 h, stronger effect = higher value
[7] = ovarian cancer cell viability with rucaparib, profiling panel, oncology-focused library, rucaparib conditional (AID 1508598); settings: patient-derived ovarian cancer cells, CellTiter-Glo viability, 144 h, stronger effect = lower value
[8] = liver-stage malaria parasite growth inhibition, primary screen, cell-based, HepG2, luciferase luminescence, HepG2 viability (AID 624349; in the data active = parasite load remaining mostly below about 12%, no sharp cut-off; inactive = mostly above about 10%;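 also: 100% = mean of DMSO negative control wells on the same plate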); settings: P. berghei liver stage in HepG2, luciferase luminescence, concentration not given here; parasite load remaining: stronger effect = lower value; viability: measured here: HepG2 viability without parasites
[9] = measured here: epithelial PC-3E GFP cell survival
[10] = measured here: mesenchymal TEM4-18 mCherry cell survival
[11] = MELAS cybrid survival, CellTiter-Glo 48 h, stronger effect = higher value
[12] = Rieske KO mouse fibroblast survival, CellTiter-Glo 72 h

Chain of Mitogen-activated protein kinase 7 (Homo sapiens) (Q13164 whole entry, looked up, the tested form may be a part): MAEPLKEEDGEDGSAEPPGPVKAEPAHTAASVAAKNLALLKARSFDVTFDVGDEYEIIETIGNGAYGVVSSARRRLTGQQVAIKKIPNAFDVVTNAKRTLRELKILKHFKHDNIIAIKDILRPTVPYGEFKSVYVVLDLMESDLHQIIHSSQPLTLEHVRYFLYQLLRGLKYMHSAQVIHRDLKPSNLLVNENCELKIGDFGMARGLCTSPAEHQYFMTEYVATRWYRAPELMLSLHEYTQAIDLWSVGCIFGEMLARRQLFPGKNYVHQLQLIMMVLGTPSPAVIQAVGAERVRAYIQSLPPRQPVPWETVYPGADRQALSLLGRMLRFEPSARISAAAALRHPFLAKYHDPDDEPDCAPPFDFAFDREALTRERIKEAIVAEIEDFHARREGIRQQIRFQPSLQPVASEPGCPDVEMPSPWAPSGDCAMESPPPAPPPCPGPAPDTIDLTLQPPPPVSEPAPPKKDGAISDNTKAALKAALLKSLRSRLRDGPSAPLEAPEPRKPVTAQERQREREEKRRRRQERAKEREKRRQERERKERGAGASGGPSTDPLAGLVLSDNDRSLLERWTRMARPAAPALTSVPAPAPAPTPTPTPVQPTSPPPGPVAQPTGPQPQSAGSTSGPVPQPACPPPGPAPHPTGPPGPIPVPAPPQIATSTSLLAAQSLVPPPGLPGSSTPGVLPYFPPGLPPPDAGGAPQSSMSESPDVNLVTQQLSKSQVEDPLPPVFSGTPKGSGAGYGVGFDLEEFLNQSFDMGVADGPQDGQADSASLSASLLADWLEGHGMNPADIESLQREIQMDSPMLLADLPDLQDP
Chain of 6-phosphogluconate dehydrogenase, decarboxylating (Homo sapiens) (P52209 whole entry, looked up): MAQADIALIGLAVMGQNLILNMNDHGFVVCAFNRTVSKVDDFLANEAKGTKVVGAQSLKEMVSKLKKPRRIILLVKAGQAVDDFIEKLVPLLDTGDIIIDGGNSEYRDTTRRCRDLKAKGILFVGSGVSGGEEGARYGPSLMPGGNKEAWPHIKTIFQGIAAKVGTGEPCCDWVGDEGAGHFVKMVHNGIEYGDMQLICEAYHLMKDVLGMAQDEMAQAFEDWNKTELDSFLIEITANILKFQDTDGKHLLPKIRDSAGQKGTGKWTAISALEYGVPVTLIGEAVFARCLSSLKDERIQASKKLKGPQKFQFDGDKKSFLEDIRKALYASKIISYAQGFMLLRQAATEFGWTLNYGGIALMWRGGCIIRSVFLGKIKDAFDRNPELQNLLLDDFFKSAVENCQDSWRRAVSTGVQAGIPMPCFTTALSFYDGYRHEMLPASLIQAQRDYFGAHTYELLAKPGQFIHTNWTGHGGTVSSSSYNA
Chain of NAD(+) hydrolase SARM1 (Homo sapiens) (Q6SZW1 whole entry, looked up, the tested form may be a part): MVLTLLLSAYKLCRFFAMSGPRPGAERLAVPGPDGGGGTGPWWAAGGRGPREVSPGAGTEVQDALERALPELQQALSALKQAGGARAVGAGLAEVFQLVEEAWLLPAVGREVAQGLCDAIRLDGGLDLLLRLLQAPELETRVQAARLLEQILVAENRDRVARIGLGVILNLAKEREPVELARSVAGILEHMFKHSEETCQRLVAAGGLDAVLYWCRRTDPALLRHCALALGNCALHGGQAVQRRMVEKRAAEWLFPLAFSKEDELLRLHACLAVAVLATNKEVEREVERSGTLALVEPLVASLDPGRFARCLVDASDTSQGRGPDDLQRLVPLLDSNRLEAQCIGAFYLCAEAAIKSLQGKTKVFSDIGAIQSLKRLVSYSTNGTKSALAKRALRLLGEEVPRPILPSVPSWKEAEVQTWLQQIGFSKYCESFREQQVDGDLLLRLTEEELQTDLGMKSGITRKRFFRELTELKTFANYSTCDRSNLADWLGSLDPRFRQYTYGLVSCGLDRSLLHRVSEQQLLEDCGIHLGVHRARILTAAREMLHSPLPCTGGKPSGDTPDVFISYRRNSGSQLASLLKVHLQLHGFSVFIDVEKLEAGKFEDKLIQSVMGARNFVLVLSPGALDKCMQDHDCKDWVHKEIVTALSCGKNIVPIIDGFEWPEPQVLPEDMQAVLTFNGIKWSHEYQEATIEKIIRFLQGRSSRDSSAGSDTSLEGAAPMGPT

C=C1C2=CC(=O)O[C@@H](c3ccoc3)[C@]2(C)CCC1[C@@]1(C)C=CC(=O)C(C)(C)[C@@H]1CC(=O)OC (some centres not stated)
inhibition [1]: 1.03% (inactive) | red/green cell ratio (normalised) [2]: 1.06 (inactive) | normalised cell number [2, 9]: 1.13 | normalised cell number [2, 10]: 1.2

COc1cc(CNC(=O)CCCC/C=C/C(C)C)ccc1O
inhibition [1]: 18.7% (inactive) | red/green cell ratio (normalised) [2]: 0.88 (inactive) | normalised cell number [2, 9]: 1.14 | normalised cell number [2, 10]: 1 | z-score [3, 11]: -0.437 (inactive) | z-score [3, 12]: -0.16 | remaining NAD [4]: 10 nM (inactive) | luciferase signal [5]: 32 AU (inactive) | z-score [6]: 0.07 (inactive) and 0.225 (inactive)

CCCCCCCC/C=C/CCCCCCCCOP(=O)([O-])OCC[N+](C)(C)C
inhibition [1]: 17.1% (inactive) | red/green cell ratio (normalised) [2]: 0.71 (inactive) | normalised cell number [2, 9]: 1.36 | normalised cell number [2, 10]: 0.96

CC1CC[C@@]2(OC1)O[C@H]1CC3C4CC[C@@H]5C[C@@H](O)CC[C@]5(C)C4CC[C@]3(C)[C@H]1[C@@H]2C (some centres not stated)
inhibition [1]: -2.11% (inactive) | red/green cell ratio (normalised) [2]: 1.16 (inactive) | normalised cell number [2, 9]: 1.03 | normalised cell number [2, 10]: 1.2

COc1c(C)c2c(c(O)c1C/C=C(\C)CCC(=O)O)C(=O)OC2
inhibition [1]: -6.15% (inactive) | red/green cell ratio (normalised) [2]: 0.6 (active) | normalised cell number [2, 9]: 0.58 | normalised cell number [2, 10]: 0.35 | z-score [3, 11]: -0.0503 | z-score [3, 12]: 2.98 | viability ([7]; at 0.000305 µM, OCI-C5x cells, with rucaparib 10 µM, 100% = cells with rucaparib alone): 117% (inactive) | viability ([7]; at 0.000305 µM, OCI-C5x cells, without rucaparib): 124% (inactive) | viability ([7]; at 0.000305 µM, OCI-P5x cells, with rucaparib 20 µM, 100% = cells with rucaparib alone): 87.8% (active) | viability ([7]; at 0.000305 µM, OCI-P5x cells, without rucaparib): 96% (active) | viability ([7]; at 0.00122 µM, OCI-C5x cells, with rucaparib 10 µM, 100% = cells with rucaparib alone): 121% (inactive) | viability ([7]; at 0.00122 µM, OCI-C5x cells, without rucaparib): 126% (inactive) | viability ([7]; at 0.00122 µM, OCI-P5x cells, with rucaparib 20 µM, 100% = cells with rucaparib alone): 90.6% (active) | viability ([7]; at 0.00122 µM, OCI-P5x cells, without rucaparib): 103% (inactive) | viability ([7]; at 0.00488 µM, OCI-C5x cells, with rucaparib 10 µM, 100% = cells with rucaparib alone): 129% (inactive) | viability ([7]; at 0.00488 µM, OCI-C5x cells, without rucaparib): 128% (inactive) | viability ([7]; at 0.00488 µM, OCI-P5x cells, with rucaparib 20 µM, 100% = cells with rucaparib alone): 96.9% (active) | viability ([7]; at 0.00488 µM, OCI-P5x cells, without rucaparib): 109% (inactive) | viability ([7]; at 0.0195 µM, OCI-C5x cells, with rucaparib 10 µM, 100% = cells with rucaparib alone): 121% (inactive) | viability ([7]; at 0.0195 µM, OCI-C5x cells, without rucaparib): 129% (inactive) | viability ([7]; at 0.0195 µM, OCI-P5x cells, with rucaparib 20 µM, 100% = cells with rucaparib alone): 95.2% (active) | viability ([7]; at 0.0195 µM, OCI-P5x cells, without rucaparib): 112% (inactive) | viability ([7]; at 0.0781 µM, OCI-C5x cells, with rucaparib 10 µM, 100% = cells with rucaparib alone): 166% (inactive) | viability ([7]; at 0.0781 µM, OCI-C5x cells, without rucaparib): 162% (inactive) | viability ([7]; at 0.0781 µM, OCI-P5x cells, with rucaparib 20 µM, 100% = cells with rucaparib alone): 97.4% (active) | viability ([7]; at 0.0781 µM, OCI-P5x cells, without rucaparib): 97% (active) | viability ([7]; at 0.313 µM, OCI-C5x cells, with rucaparib 10 µM, 100% = cells with rucaparib alone): 180% (inactive) | viability ([7]; at 0.313 µM, OCI-C5x cells, without rucaparib): 189% (inactive) | viability ([7]; at 0.313 µM, OCI-P5x cells, with rucaparib 20 µM, 100% = cells with rucaparib alone): 85.4% (active) | viability ([7]; at 0.313 µM, OCI-P5x cells, without rucaparib): 62.1% (active) | viability ([7]; at 1.25 µM, OCI-C5x cells, with rucaparib 10 µM, 100% = cells with rucaparib alone): 128% (inactive) | viability ([7]; at 1.25 µM, OCI-C5x cells, without rucaparib): 117% (inactive) | viability ([7]; at 1.25 µM, OCI-P5x cells, with rucaparib 20 µM, 100% = cells with rucaparib alone): 70% (active) | viability ([7]; at 1.25 µM, OCI-P5x cells, without rucaparib): 40.7% (active) | viability ([7]; at 5 µM, OCI-C5x cells, with rucaparib 10 µM, 100% = cells with rucaparib alone): 73.1% (active) | viability ([7]; at 5 µM, OCI-C5x cells, without rucaparib): 56.4% (active) | viability ([7]; at 5 µM, OCI-P5x cells, with rucaparib 20 µM, 100% = cells with rucaparib alone): 46.2% (active) | viability ([7]; at 5 µM, OCI-P5x cells, without rucaparib): 30.7% (active) | remaining NAD [4]: 10 nM (inactive) | luciferase signal [5]: 48 AU (inactive) | z-score [6]: 1.33 (inactive) and 1.68 (inactive)

COc1cc(OC)c2c(=O)c(-c3ccccc3)c(C)oc2c1OC
inhibition [1]: -9.49% (inactive) | red/green cell ratio (normalised) [2]: 1.02 (inactive) | normalised cell number [2, 9]: 1.09 | normalised cell number [2, 10]: 1.11

O=C(O[C@@H]1Cc2c(O)cc(O)cc2O[C@@H]1c1cc(O)c(O)c(O)c1-c1c([C@H]2Oc3cc(O)cc(O)c3C[C@H]2OC(=O)c2cc(O)c(O)c(O)c2)cc(O)c(O)c1O)c1cc(O)c(O)c(O)c1
inhibition [1]: -4.6% (inactive) | red/green cell ratio (normalised) [2]: 1.06 (inactive) | normalised cell number [2, 9]: 0.89 | normalised cell number [2, 10]: 0.94

COc1cc2c(cc1OC)C1C(=O)c3c(cc4c(c3O)C=CC(C)(C)O4)OC1CO2 (configuration not stated)
inhibition [1]: 7.64% (inactive) | red/green cell ratio (normalised) [2]: 0.76 (inactive) | normalised cell number [2, 9]: 1.04 | normalised cell number [2, 10]: 0.79

COc1ccc2c(=O)c(OC)c(-c3ccccc3)oc2c1
inhibition [1]: 5.12% (inactive) | red/green cell ratio (normalised) [2]: 0.95 (inactive) | normalised cell number [2, 9]: 1.07 | normalised cell number [2, 10]: 1.02

O=c1cc(-c2ccc(O)cc2)oc2cc(O)cc(O)c12
parasite load remaining [8]: 95.8% (inactive) and 11.3% (inactive) and 116% (inactive) | viability [8]: 94.9% and 100% and 77.5% | inhibition [1]: -0.0494% (inactive) | red/green cell ratio (normalised) [2]: 0.91 (inactive) | normalised cell number [2, 9]: 1.2 | normalised cell number [2, 10]: 1.09 | z-score [3, 11]: -0.412 (inactive) | z-score [3, 12]: 0.346 | luciferase signal [5]: 64 AU (inactive) | z-score [6]: 2.56 (active) and -0.305 (inactive)

CC(C)=CCCC1(C)C=Cc2c(O)c3c(c(CC=C(C)C)c2O1)OC12C(=CCCC1C(C)(C)O[C@@]2(C/C=C(\C)C(=O)O)C(=O)O)C3=O (some centres not stated)
inhibition [1]: 0.371% (inactive) | red/green cell ratio (normalised) [2]: 0.93 (inactive) | normalised cell number [2, 9]: 1.16 | normalised cell number [2, 10]: 1.08
